We go through 16 molecules from PubChem BioAssay.

SMILES strings stand for the structures.

The experiment in a line: EMT-state selective cytotoxicity in co-culture – imaging, PC-3E GFP, TEM4-18 mCherry, primary screen (AID 1345086).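 Note: cells exposed to compound for 72 h before imaging.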 As to conditions: PC-3E GFP / TEM4-18 mCherry co-culture, imaging cell counts; measured here: epithelial PC-3E GFP cell survival; at 1 µM.
`Cc1c(-c2cnccn2)ssc1=S` gave a normalised cell number of 0.9. The figure for `CC(NCCc1ccc(O)cc1)C(O)c1ccc(O)cc1` (stereo unspecified) is 0.9; for `N[C@@H](CC(=O)N1CCn2c(nnc2C(F)(F)F)C1)Cc1cc(F)c(F)cc1F` it is 0.94.

On to `CC1(C)CCC[C@]2(C)[C@H]3CC(=O)O[C@]3(C)CC[C@@H]12`, for which the normalised cell number turned out to be 1.09. `OC[C@@H](O)[C@@H](O)[C@H](O)[C@@H](O)CO` gave a normalised cell number of 1.02. As to `O=c1ccn([C@@H]2O[C@H](CO)[C@@H](O)[C@H]2O)c(=O)[nH]1`, the normalised cell number is 1. The same measure for `CC1CC2C3CCC4=CC(=O)C=C[C@]4(C)[C@@]3(F)[C@@H](O)C[C@]2(C)[C@@]1(O)C(=O)CO` (stereo partly specified): 1.32; for `N#C[C@@H]1C[C@@H]2C[C@@H]2N1C(=O)[C@@H](N)C12CC3CC(CC(O)(C3)C1)C2`: 1.31; for `CC(C)(CO)[C@@H](O)C(=O)NCCC(=O)O`: 0.63. The same measure for `CC(C)C(C)/C=C/C(C)C1CCC2C3=CC=C4CC(O)CCC4(C)C3CCC21C` (stereo unspecified): 1. The same measure for `C[C@]12C=CC(=O)C=C1CCC1C2[C@@H](O)C[C@@]2(C)C1CC[C@]2(O)C(=O)COP(=O)(O)O` (stereo partly specified): 0.86.

In turn, `CN(C)CC[C@H](c1ccc(Cl)cc1)c1ccccn1` displayed a normalised cell number of 0.95. Molecule `CC(C)OC(=O)CCC/C=C\C[C@@H]1[C@@H](/C=C/C(O)COc2cccc(C(F)(F)F)c2)[C@H](O)C[C@@H]1O` (stereo partly specified) registered a normalised cell number of 1.24. As to `C[C@H]1COC2=C1C(=O)C(=O)c1c2ccc2c1CCCC2(C)C`, the normalised cell number came out at 0.98. Molecule `OC(c1cc(C(F)(F)F)nc2c(C(F)(F)F)cccc12)C1CCCCN1` (stereo unspecified) gave a normalised cell number of 1.16. In the case of `CN1C(C(=O)Nc2ccccn2)=C(O)c2sc(Cl)cc2S1(=O)=O`, the normalised cell number stood at 1.13.
